# Test results reported in PubChem BioAssay (NCI).
# This is part of a sample that, as a whole, favours compounds with a hit. Of some 83,000 tested, about 20% had one in any assay.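 Activity criterion: percent growth below 10, measured after cells in 96-well plates were exposed to a single compound concentration for 48 hours.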 Calls of active or inactive are those of the source.
# Test system: TK-10 renal
# Test: NCI-60 one-dose screen, 48 h (100 = growth as untreated, 0 = no growth, -100 = all killed)
# Settings: 10 µM
row,Structure (SMILES),growth
1,OCCn1cccn1,107% (inactive)
2,O=C(CCC(C(=O)c1ccccc1)c1ccccc1)c1ccccc1 (stereo not given),102% (inactive)
3,CCN(CC)CCCC(C)Nc1c2ccc(Cl)cc2nc2ccc(OC)cc12 (stereo not given),23.9% (inactive)
4,CNS(=O)(=O)Oc1ccc(-c2ccc3occc3c2)cc1,98.5% (inactive)
5,O=C1c2ccccc2C(=O)N1CCCCNc1ccccc1,117% (inactive)
6,Cc1ccc(NC(=S)NNC(=S)Nc2ccc(C)cc2)cc1,86.7% (inactive)
7,CC(=O)COc1ccc(Cl)cc1Cl,105% (inactive)
8,Nc1nc(N)c(N)c(Nc2ccc(CCO)cc2)n1,102% (inactive)
9,CCn1cc(C(=O)O)c(=O)c2cc(F)c(N3CCNCC3)cc21,116% (inactive)
10,COC1=CC(=O)OC(c2ccc(OC)cc2)C1 (stereo not given),104% (inactive)
11,Cc1ccc(C)c(COc2cc(NC(=O)c3ccc4c(c3)OCO4)ccc2N(C)S(C)(=O)=O)c1,54.1% (inactive)

# Test system: ACHN renal
# Test: as above
# Settings: 10 µM
row,Structure (SMILES),growth
1,COc1ccc(-c2csc(NC(=O)c3ccc(Cc4n[nH]c(=O)c5cccnc45)cc3)n2)cc1,88.2% (inactive)
2,COc1ccccc1/C=N\N/C(N)=N\N=C\c1ccccc1OC,20.5% (inactive)
3,O=c1cn[nH]c2ccc(Br)cc12,103% (inactive)
4,OCCn1cccn1,103% (inactive)
5,NS(=O)(=O)c1ccc(N2N=C(c3ccccc3)CCC2=O)cc1,114% (inactive)
6,COc1ccccc1N1CCCSC1=Nc1ccccc1,114% (inactive)
7,CC(C)N(CCOc1cccc(-c2nc3sccn3c2-c2ccnc(S(C)(=O)=O)n2)c1)C(C)C,93.7% (inactive)
8,O=C(CCC(C(=O)c1ccccc1)c1ccccc1)c1ccccc1 (stereo not given),72.2% (inactive)
9,CCOC(=O)CSc1nc(-c2cc(OC)ccc2OC)cc(-c2ccc(OC)cc2)c1C#N,76.7% (inactive)
10,COc1cccc(C2C(C#N)=C(N)Oc3cc(N)ccc32)c1 (stereo not given),55.4% (inactive)
11,CN(C)CCOc1cccc(-c2nc3sccn3c2-c2ccnc(S(C)(=O)=O)n2)c1,92.2% (inactive)
12,CCN(CC)CCCC(C)Nc1c2ccc(Cl)cc2nc2ccc(OC)cc12 (stereo not given),14.2% (inactive)
13,CC(C1=C(CN(C(=O)Cc2cn(-c3ccccc3)nc2-c2ccc(Cl)cc2)C(C)C)Cc2ccccc21)c1ccccn1 (stereo not given),60.4% (inactive)
14,CNS(=O)(=O)Oc1ccc(-c2ccc3occc3c2)cc1,99.5% (inactive)
15,O=C1c2ccccc2C(=O)N1CCCCNc1ccccc1,104% (inactive)
16,Cc1ccc(S(=O)(=O)N(C)CCCCCC(=O)O)cc1,102% (inactive)
17,CCN(CC)CCNc1ccc(C)c2sc3cc(Cl)ccc3c(=O)c12,28.1% (inactive)

row,Structure (SMILES),growth
1,O=C(/C=C/c1cccc(B(O)O)c1)c1cccc(B(O)O)c1,0.0369% (active)
2,Cc1ccc(NC(=S)NNC(=S)Nc2ccc(C)cc2)cc1,77.1% (inactive)
3,C[C@@H](C[C@H](CCO)c1ccccc1)c1ccc2ccccc2c1,-91.3% (active)
4,CCN(CC)CCN1c2nc3ccccc3cc2Sc2cc3ccccc3nc21,24.9% (inactive)
5,CN(C)c1ccc(/C=N/NC(=O)c2ccccc2Nc2cccc(C(F)(F)F)c2)cc1,97.4% (inactive)
6,CS(=O)(=O)c1nccc(-c2c(-c3cccc(OCCN4CCOCC4)c3)nc3sccn23)n1,90.9% (inactive)
7,O=C(CCCSc1nc(-c2ccccc2)cc(-c2ccc(Cl)cc2)n1)NO,-0.78% (active)
8,CC(=O)COc1ccc(Cl)cc1Cl,116% (inactive)
9,CN1CCc2c(sc3nc4n(-c5ccc(Cl)cc5)c(=O)[nH]n4c(=O)c23)C1,106% (inactive)
10,Cc1ccc(C2NC(=S)N3C(c4ccc(C)cc4)NC(=S)N23)cc1 (stereo not given),63.4% (inactive)
11,COCCn1cc(-c2nc(-c3cccnc3)cs2)c2cc(F)ccc21,101% (inactive)
12,Nc1nc(N)c(N)c(Nc2ccc(CCO)cc2)n1,106% (inactive)
13,CN(C)CCCSc1ccccc1NC1=C(Cl)C(=O)C(Nc2ccccc2SCCCN(C)C)=C(Cl)C1=O,-20.6% (active)
14,CCOC(=O)c1cc(C(=O)c2cc(OC)c(OC)c(OC)c2)n2c1ccc1c3cccnc3ccc12,76.2% (inactive)
15,NC1=NC(c2ccccc2)C2=C(N1)/C(=C/c1ccccc1)CCC2 (stereo not given),108% (inactive)
16,CCn1cc(C(=O)O)c(=O)c2cc(F)c(N3CCNCC3)cc21,95.5% (inactive)
17,COC1=CC(=O)OC(c2ccc(OC)cc2)C1 (stereo not given),103% (inactive)
